MCL1-BIM inh – inhibitors of MCL1 binding to BIM-BH3, primary screen, biochemical, fluorescence polarization | GST-MCL1 / FITC-Bim-BH3 fluorescence polarization | inhibition, % at 10.9 µM | Induced myeloid leukemia cell differentiation protein Mcl-1 (Homo sapiens), Q07820 | actives 0.68% (n = 320,000);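 active = inhibition above the mean inhibition of all tested compounds plus 3 SD, set per campaign, cut at about 40% in these data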;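 note: 0% = DMSO wells and 100% = unlabeled Bim-BH3 peptide control; higher means more loss of mP so more displacement of Bim peptide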
Target sequence (Q07820 whole entry, looked up): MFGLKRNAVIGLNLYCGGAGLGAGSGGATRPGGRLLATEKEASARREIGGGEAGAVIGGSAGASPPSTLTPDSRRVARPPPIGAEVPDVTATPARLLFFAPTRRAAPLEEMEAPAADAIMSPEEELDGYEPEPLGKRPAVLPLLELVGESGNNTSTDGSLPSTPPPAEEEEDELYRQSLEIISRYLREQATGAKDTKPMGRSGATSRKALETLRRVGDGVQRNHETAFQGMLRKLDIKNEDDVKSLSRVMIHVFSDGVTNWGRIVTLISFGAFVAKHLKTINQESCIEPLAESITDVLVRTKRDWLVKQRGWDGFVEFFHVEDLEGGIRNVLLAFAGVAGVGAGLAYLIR
Mcl-1 Bim block – inhibitors of Bim peptide binding to Mcl-1, primary screen, biochemical, bead-based flow cytometry, multiplex | Induced myeloid leukemia cell differentiation protein Mcl-1 (Homo sapiens), Q07820 | Bim peptide-Mcl-1 binding | inhibition, % at 10 µM | actives 0.1% (n = 190,000) | AID 1009, 2008; in the data active = inhibition above about 40%;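 note: 0% = no compound tracer wells and 100% = peptide blocker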
Mcl1 Bid PPI – Mcl-1/Bid binding inhibitors, primary screen, biochemical, TR-FRET, 1536-well; Induced myeloid leukemia cell differentiation protein Mcl-1 (Homo sapiens), Q07820; TR-FRET Mcl-1/Bid-Dy647 peptide binding; inhibition, % at 21.7 µM; actives 0.97% (n = 220,000); AID 1021, 2008;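 active = compounds that cut the binding signal by more than half at the single screening dose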;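 note: His-tagged Mcl-1 with europium anti-His antibody binding Bid BH3 peptide; 0% = Mcl-1 plus peptide wells and 100% = peptide-only wells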
Mcl1-Noxa inh – Mcl-1/Noxa binding inhibitors, primary screen, biochemical, TR-FRET, 1536-well | Induced myeloid leukemia cell differentiation protein Mcl-1 (Homo sapiens), Q07820 | TR-FRET Mcl-1/Noxa peptide binding, 2 h | inhibition, % at 21.7 µM | actives 1.5% (n = 220,000);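 active = compounds that cut the protein-peptide binding signal by more than 50% relative to plate controls in a single-dose test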;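 note: His-tagged Mcl-1 with rhodamine Noxa BH3 peptide and terbium anti-His antibody; 0% = Mcl-1 plus Noxa peptide wells and 100% = peptide-only wells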
* hit, by the source's call; . = not tested or not shown. Most compounds without a hit are left out; they make up all but 2% or so of the library.

SMILES	MCL1-BIM inh	Mcl-1 Bim block	Mcl1 Bid PPI	Mcl1-Noxa inh
Cc1ccc(C(=O)NCc2ccccn2)cc1NC1=NC2CS(=O)(=O)CC2S1 (stereo unspecified)	-1.2	.	.	.
O=c1c2cc(N3CCOCC3)ccc2[nH]c(=S)n1Cc1cccc(Cl)c1	29.1	-3.0	-22.9	24.6
CC1CCCC(C)N1CCNC(=O)C1CCN(S(=O)(=O)N2CCCCC2)CC1 (stereo unspecified)	4.2	-2.0	101.8*	9.6
CCCCCCCC(=O)N/N=C/c1ccc([N+](=O)[O-])o1	13.7	-4.0	3.5	17.0
Cc1c(Cl)cnc(NC(=O)COC(=O)CCS(=O)(=O)c2ccccc2)c1Cl	13.6	-2.0	-23.6	28.3
Cc1cc2oc(=O)cc(CN3CCCCC3C)c2cc1C (stereo unspecified)	7.6	.	.	.
CCOC(=O)c1sc2nc(C(C)C)c3c(c2c1N)CCC3	5.5	-3.0	-45.5	4.2
O=C(Nc1ccc(Cl)cc1)c1cc2c(cc1O)[nH]c1ccccc12	-0.5	.	34.1	61.5*
Cc1cccc(N2Cc3ccc(Br)cc3C2)c1	9.0	.	.	.
O=C(O)CCc1ccc(-c2ccc(Br)cc2)n1Cc1ccco1	6.8	0.0	-36.6	51.5*
CC(C)CN(C(=O)COc1ccc([N+](=O)[O-])cc1)c1c(N)n(CC(C)C)c(=O)[nH]c1=O	-15.4	.	.	.
CCOc1ccc(C(=O)NCC(=O)OCc2nnc(-c3ccccc3)o2)cc1OCC	3.0	.	.	.
CC1CC1C(=O)Nc1nc(-c2cccs2)c(-c2cccs2)s1 (stereo unspecified)	7.9	-4.0	-72.0	1.4
Cc1cccc(NC(=O)c2cccs2)n1	4.2	5.0	-4.8	78.3*
O=c1oc2ccccc2nc1/C=C(O)/C=C/c1ccc(F)cc1	-34.3	-2.0	-47.5	22.3
COc1ccc(C)cc1NCc1cc(=O)oc2cc(-c3ccccc3)c(O)cc12	-1.7	-4.0	-22.1	24.1
Cc1ccc(NC(=O)Cn2c(O)c(N=NC(=O)c3cc4ccccc4cc3O)c3ccccc32)cc1	-9.1	5.0	80.2*	99.1*
O=C1CSC(=S)N1/N=C/c1cc(Br)ccc1O	31.9	.	.	.
O=C(CN1C(=O)c2cccc3cccc(c23)C1=O)N1CCCCCC1	3.7	0.0	-28.1	-5.3
CC(C)Oc1ccc(C(=O)Nc2ccc(N(C)C)cc2)cc1	6.2	3.0	-31.6	78.2*
Cc1cccc(NC(=O)c2cc3cc([N+](=O)[O-])ccc3s2)n1	-9.4	5.0	33.5	59.7*
CCC1(C)Cc2sc3c(=O)[nH]c(=S)[nH]c3c2CO1 (stereo unspecified)	8.2	-5.0	-23.6	54.2*
COc1ccc(OCC(O)CN2CCN(Cc3ccc4c(c3)OCO4)CC2)cc1 (stereo unspecified)	-0.6	-1.0	-12.1	24.1
O=C(CN1C(=O)c2ccccc2C1=O)N1CCCCC1	1.1	-2.0	99.2*	19.9
Cc1cc(/C=C2\SC(=S)NC2=O)c(C)n1-c1cccc(O)c1	-78.6	.	-41.1	53.3*
SMILES	MCL1-BIM inh	Mcl-1 Bim block	Mcl1 Bid PPI	Mcl1-Noxa inh
Cn1c(=O)c(=O)n(C)c2cc(S(=O)(=O)N3CCCC3C(=O)Nc3ccc(F)cc3)ccc21 (stereo unspecified)	-0.6	.	.	.
N#CC(C(=O)Nc1ccc(Cl)c(Cl)c1)=C1Nc2ccccc2N1	1.2	-3.0	52.5*	72.7*
O=C(O)c1ccccc1NS(=O)(=O)c1ccc(NNC(=S)Nc2ccc(OC(F)F)cc2)c([N+](=O)[O-])c1	.	-2.0	94.7*	112.1*
CCCOc1cc(N)ccc1C(=O)OCCN(CC)CC	7.8	.	.	.
O=c1c2ccccc2sn1-c1cc(S(=O)(=O)N2CCOCC2)ccc1N1CCOCC1	13.2	-8.0	-26.9	74.8*
Cc1ccc(-c2cc(-c3ccccc3)c(C#N)c(N)n2)o1	25.7	-4.0	18.9	64.6*
C=CCc1c(C)nc(SCCC)[nH]c1=O	-4.1	-3.0	3.0	97.9*
COc1ccc(/C=C2/C(=O)N(c3nc4ccccc4s3)N=C2CSc2ccc(Cl)cc2)cc1	-2.6	1.0	51.2*	91.0*
O=C(Cn1sc2ccccc2c1=O)NC12CC3CC(CC(C3)C1)C2	39.4	-15.0	32.0	52.6*
COc1ccc(Nc2nc(N3CCN(S(=O)(=O)N(C)C)CC3)nc3ccccc23)cc1	-0.7	.	.	.
OCC[C@@H]1C[C@H](O)[C@@H](O)[C@@]2(Cc3ccccc3O2)O1	3.9	.	.	.
CC(=O)Sc1nc(-c2ccccc2)[nH]c1S(=O)(=O)c1ccc(C)cc1	-11.9	-2.0	-53.1	70.1*
Cc1cc(C)c(S(=O)(=O)NCCCn2ccnc2)cc1C	1.4	.	.	.
O=c1[nH]c(-c2ccccc2Cl)nc2c1sc(=S)n2-c1ccccc1	.	1.0	88.9*	44.3
COc1cccc(NC(=O)CN(C)C(=O)CSc2nc(C)cc(C)n2)c1	2.2	.	.	.
COc1ccc(N(CC2CO2)S(=O)(=O)c2ccc(C)cc2)cc1 (stereo unspecified)	4.4	.	.	.
CCCCCCCC/C=C\CCCCCCCC(=O)O	3.9	.	-73.6	63.2*
Brc1cc2c(cc1C1Nc3ccccc3C3C=CCC31)OCO2 (stereo unspecified)	5.5	-2.0	-31.7	16.9
COC(=O)c1cc2c(-c3ccccc3)cc3ccccn3c-2c1C(=O)OC	47.5*	0.0	-62.5	-9.7
C/C(O)=C/c1nc2ccccc2[nH]c1=O	1.7	0.0	-25.4	3.8
Cc1csc2ncnc(N3CCN(C(=S)Nc4ccc(F)cc4F)CC3)c12	10.1	.	89.7*	10.8
COC(=O)/C=C(\C)N=Nc1c(O)[nH]c2ccccc12	0.5	.	34.0	51.6*
O=C1C(Nc2ccccc2)=C(N2CCCCC2)C(=O)c2ccccc21	0.5	1.0	-32.5	8.3
O=C(NCCc1ccccc1)C1CCN(S(=O)(=O)c2ccc(-c3nn[nH]n3)cc2)CC1	-5.9	-3.0	87.9*	8.9
COc1cccc(C2C(C(=O)c3ccc(C)o3)=C(O)C(=O)N2c2cc(C)on2)c1 (stereo unspecified)	-6.7	.	.	.
SMILES	MCL1-BIM inh	Mcl-1 Bim block	Mcl1 Bid PPI	Mcl1-Noxa inh
CC(C)c1nc2sc3c(=O)[nH]c(=S)[nH]c3c2c2c1CCC2	.	0.0	10.5	80.9*
Cc1cc(C(=O)Nc2nncs2)oc1C	1.9	.	.	.
COCc1ccc(CN2CCCCC2C(=O)Nc2ccc(Oc3ccccc3)nc2)o1 (stereo unspecified)	-2.1	.	.	.
O=C1C2C3C=CC(C2C(=O)N1c1cccc(O)c1)C1C2C(=O)N(c4cccc(O)c4)C(=O)C2C31 (stereo unspecified)	4.4	-5.0	-23.3	94.1*
Cc1ccc(-n2c(-c3ccccc3)c[n+]3c2CCC3)cc1	2.7	-1.0	-10.8	51.2*
O=C1CCCN1CC(O)CS(=O)(=O)Cc1ccccc1Cl (stereo unspecified)	-5.3	.	.	.
CN(C)/C=C1\SC(=S)N(c2ccc(F)cc2)C1=O	9.7	.	-35.1	15.9
CCc1cccc(NS(=O)(=O)c2csc(C(N)=O)c2)c1	5.9	.	.	.
